Where “and” joins values, the source holds several entries; their conditions need not be identical. Equal entries are not always repeated. Records with an inconclusive call do not appear. Calls of active or inactive are those of the source. Rule for the calls, unless noted: active = hit-call score of the fitted dose curve at least 0.9, where 1 is the maximum; inactive = score below 0.9.

By AC50 is commonly meant the concentration at which the activity in the assay is half-maximal.

Test [1] in a line: ATG_NFI_CIS: Attagene CIS-FACTORIAL HepG2 Assay for human Nuclear Factor I (NFI) (AID 2282989). The settings on record: HepG2 cis-regulatory reporter, NFI response element transcription; actives raise or lower the signal. The procedure, abridged:
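Transient MRTU transfection of HepG2 → 24 h chemical dosing → total RNA, oligo(dT) RT → PCR, 6-FAM primer extension, HpaI cut → capillary electrophoresis. Endpoint fitted bidirectionally relative to DMSO.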

Test [2] deals with Myc proto-oncogene protein (Homo sapiens) (UniProt P01106). Kind of test: ATG_Myc_CIS: Attagene CIS-FACTORIAL HepG2 Assay for human Myelocytomatosis (Myc) Proto-Oncogene Transcription Factor (AID 2282990). As to conditions: HepG2, Attagene cis-reporter transcription factor activity; actives raise or lower the signal. Put shortly: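 Multiplexed cis-reporter transcription in HepG2 cells after 24 h chemical treatment. Reporter mRNA measured by RT-PCR and capillary electrophoresis fluorescence; activity fitted bidirectionally against DMSO control.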
Sequence of Myc proto-oncogene protein (Homo sapiens) (P01106 whole entry, looked up): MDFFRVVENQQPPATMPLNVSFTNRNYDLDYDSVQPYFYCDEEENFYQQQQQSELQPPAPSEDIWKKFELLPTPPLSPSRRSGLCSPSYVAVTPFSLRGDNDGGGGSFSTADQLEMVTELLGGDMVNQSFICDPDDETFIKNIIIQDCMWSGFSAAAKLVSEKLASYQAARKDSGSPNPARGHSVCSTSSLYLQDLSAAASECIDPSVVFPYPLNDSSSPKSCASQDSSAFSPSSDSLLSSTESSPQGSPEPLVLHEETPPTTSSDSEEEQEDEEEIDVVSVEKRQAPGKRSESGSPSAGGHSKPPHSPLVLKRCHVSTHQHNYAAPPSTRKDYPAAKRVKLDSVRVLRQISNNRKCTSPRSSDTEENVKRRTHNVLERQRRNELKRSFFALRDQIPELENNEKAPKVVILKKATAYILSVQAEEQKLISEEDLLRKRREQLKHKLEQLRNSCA

The nature of test [3]: ATG_NF_kB_CIS: Attagene CIS-FACTORIAL HepG2 Assay for human Nuclear Factor Kappa B (NF-kB) (AID 2282991). As to conditions: HepG2 Attagene cis-factorial NF-kB reporter mRNA; actives raise or lower the signal. The procedure, abridged:
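DMSO served as negative control and baseline for bidirectional curve fitting. Transiently transfected HepG2 cells were dosed for 24 h, then reporter transcripts were measured by RT-PCR with capillary electrophoresis detection.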

The nature of test [4]: ATG_Oct_MLP_CIS: Attagene CIS-FACTORIAL HepG2 Assay for human Octamer-Binding Transcription Factor (Oct) (AID 2282993). The settings on record: HepG2 Attagene cis-factorial Oct reporter, mRNA; actives raise or lower the signal. The procedure, abridged:
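Transient MRTU transfection of HepG2 → 24 h compound treatment → RNA isolation, reverse transcription, PCR → 6-FAM primer extension, HpaI digest → capillary electrophoresis. Activity fitted both directions against DMSO.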

Test [5] has as its target Cellular tumor antigen p53 (Homo sapiens) (UniProt P04637). The test can be described thus: ATG_p53_CIS: Attagene CIS-FACTORIAL HepG2 Assay for human p53 Transcription Factor (AID 2282994). The settings on record: HepG2 p53 cis-element reporter, Attagene mRNA; actives raise or lower the signal. The procedure, abridged:
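Endogenous p53 activity read in transiently transfected HepG2 from a cis-element-driven reporter transcript after 24 h exposure. RNA reverse-transcribed, PCR-amplified, fluorescently labelled and sized by capillary electrophoresis; gain or loss fitted against DMSO baseline.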

Test [6] has as its target human Peroxisome Proliferator-activated Receptor alpha (PPARa), PPARA (gene 5465) (UniProt Q07869). Kind of test: ATG_PPARa_TRANS: Attagene TRANS-FACTORIAL HepG2 Assay for human Peroxisome Proliferator-activated Receptor alpha (PPARa) (AID 2283001; active = hit-call score of the fitted dose curve at least 0.9, where 1 is the maximum;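 for AC50: potency for gain of reporter signal over DMSO so agonist or activator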). Put shortly: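 Exposure: 24 h, transiently transfected HepG2 cells. Endpoint: GAL4-UAS reporter mRNA, RT-PCR with capillary electrophoresis fluorescence. Baseline: DMSO; increases fitted.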

Test [7] is described as follows: ATG_NRF2_ARE_CIS: Attagene CIS-FACTORIAL HepG2 Assay for human Nuclear Factor Erythroid 2 Related Factor 2 (NFR2) response to Antioxidant Response Elements (ARE) (AID 2282992). The settings on record: HepG2 Attagene ARE/NRF2 reporter, transcription factor activity; actives raise or lower the signal. Put shortly:
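Endogenous transcription factor activity read out as reporter transcript levels (RT-PCR plus capillary electrophoresis, fluorescence) in transiently transfected HepG2 cells. Measured at 24 h after dosing; gain or loss of signal fitted versus DMSO.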

Test [8] in a line: BSK_3C_TissueFactor: BioMAP Diversity Plus: 3C Assay for Tissue Factor Biomarker Activity (AID 2282997). The settings on record: BioMAP 3C HUVEC, tissue factor biomarker readout; actives raise or lower the signal. The procedure, abridged: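 Tissue Factor measured by ELISA, 24 h after treatment of primary HUVEC in the BioMAP 3C setting.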
Test [9] can be described thus: BSK_3C_uPAR: BioMAP Diversity Plus: 3C Assay for Urokinase-type plasminogen activator receptor (uPAR) Biomarker Activity (AID 2282998). The settings on record: BioMAP 3C HUVEC, uPAR biomarker ELISA; actives raise or lower the signal. Put shortly: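 ELISA readout of uPAR on human vascular endothelium (umbilical vein primary cells), taken 24 h after chemical dosing. Increases and decreases are both fitted relative to DMSO vehicle.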

Test [10] can be described thus: BSK_4H_Eotaxin3: BioMAP Diversity Plus: 4H Assay for Eotaxin 3 Biomarker Activity (AID 2283000).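 For outcome: CCL26 protein level quantified by ELISA in parallel with SRB cytotoxicity check.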 As to conditions: primary human endothelial cells (HUVEC); actives raise or lower the signal. Put shortly: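 Eotaxin-3 (CCL26) levels were measured by ELISA in HUVEC primary cultures 24 h post-dosing. Gain or loss of signal was fitted in both directions, with DMSO serving as baseline and negative control.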

Sequence of Cellular tumor antigen p53 (Homo sapiens) (P04637 whole entry, looked up): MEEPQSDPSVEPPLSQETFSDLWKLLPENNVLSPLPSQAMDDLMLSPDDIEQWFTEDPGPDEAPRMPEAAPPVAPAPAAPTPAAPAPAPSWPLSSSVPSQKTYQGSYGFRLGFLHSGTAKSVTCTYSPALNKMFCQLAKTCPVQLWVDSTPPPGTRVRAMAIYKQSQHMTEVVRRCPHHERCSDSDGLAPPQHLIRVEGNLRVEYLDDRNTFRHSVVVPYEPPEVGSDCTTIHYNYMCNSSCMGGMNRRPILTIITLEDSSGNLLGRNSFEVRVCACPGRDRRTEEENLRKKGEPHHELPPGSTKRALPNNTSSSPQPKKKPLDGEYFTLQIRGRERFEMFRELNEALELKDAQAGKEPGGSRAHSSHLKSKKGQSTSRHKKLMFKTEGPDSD
Sequence of human Peroxisome Proliferator-activated Receptor alpha (PPARa), PPARA (gene 5465) (Q07869 whole entry, looked up, the tested form may be a part): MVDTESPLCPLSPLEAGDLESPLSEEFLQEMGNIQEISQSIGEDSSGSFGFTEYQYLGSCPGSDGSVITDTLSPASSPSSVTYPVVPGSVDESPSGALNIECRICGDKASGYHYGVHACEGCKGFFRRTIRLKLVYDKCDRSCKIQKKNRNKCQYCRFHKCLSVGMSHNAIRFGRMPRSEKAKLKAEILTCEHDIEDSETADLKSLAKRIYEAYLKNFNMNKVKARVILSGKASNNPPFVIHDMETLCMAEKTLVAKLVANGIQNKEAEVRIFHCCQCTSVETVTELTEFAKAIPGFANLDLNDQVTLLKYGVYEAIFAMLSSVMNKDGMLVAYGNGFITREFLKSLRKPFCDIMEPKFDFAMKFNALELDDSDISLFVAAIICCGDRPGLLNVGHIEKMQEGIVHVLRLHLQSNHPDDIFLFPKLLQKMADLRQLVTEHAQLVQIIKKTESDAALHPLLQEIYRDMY

`CCOC(=O)[C@H](C)O`: the compound was called inactive in [1], in test [2], in test [3], in [4], in [5] and in [6].

For the compound `O=C(c1ccccc1)C1CCC1`, the call in test [1], in test [2], in [3] and in [4] was inactive.

Turning to `O=C(/C=C/C=C/c1ccc2c(c1)OCO2)N1CCCCC1`, the result in [1], in [2], in [3], in [4] and in test [5] was inactive.

Turning to `CC(C)(C)C(=O)C=Cc1ccc(Cl)cc1`, the AC50 is 48.8 µM (active) in test [1], 59 µM (active) in test [5] and 24.7 µM (active) in test [6]. Further, the compound was called inactive in test [2] and in [3].

Take `CCCCCCCC(C)=O`: the compound was called inactive in test [1], in test [2], in test [3] and in test [5].

As for `Cn1c(=O)[nH]c2ncn(C)c2c1=O`, the call in test [1], in test [2], in [3], in [4] and in test [5] was inactive.

Consider `CC=CC(F)(F)C(F)(F)C(F)(F)F`, for which the outcome in [1], in test [2], in test [3], in [7] and in [6] was inactive.

`O=C1CCCC(=O)O1`: the outcome in [1], in [2], in [3], in test [7] and in [6] was inactive.

On to `COC(=O)/C=C\C(=O)O`, for which the compound was classed as inactive in test [1], in [2], in test [3], in test [5] and in test [6]. Moreover, in [7], the AC50 is 43.3 µM (active).

Turning to `CO[Si](OC)(OC)c1ccccc1`, the result in test [1], in [2], in [3], in test [4], in test [5] and in test [8] was inactive. In addition, the result in [9] and in test [10] was inactive.

On to `O=P(O)(O)Oc1ccccc1`, for which the call in [1], in test [2], in [3], in test [7], in [5] and in test [6] was inactive.

As to `CCCCCCCCCCOC(C)=O`, the result in test [1], in test [2], in test [3], in test [7], in test [5] and in test [6] was inactive.

Turning to `Cc1ccc2oc(=O)ccc2c1`, the outcome in [1], in test [2], in test [3], in [4] and in test [6] was inactive.

Take `CCOc1ccc(N)c([N+](=O)[O-])c1`: the compound was classed as inactive in [1], in test [2], in [3], in test [4], in test [5] and in test [6].

In the case of `CCCCCC/C=C\CCCCCCCC(=O)O`, the compound was called inactive in test [1], in test [2], in test [3], in test [4], in test [5] and in test [6].

For `CCOC(=O)c1ccccc1C(=C1C=C(Br)C(=O)C(Br)=C1)c1cc(Br)c(O)c(Br)c1`, the AC50 in test [1] was 22.4 µM (active); in [3], 43 µM (active); in [4] it was 53.1 µM (active); in test [5], 48.3 µM (active); in test [8] it was 18.6 µM (active) and 9.69 µM (active); in [9] it was 20 µM (active) and 17.9 µM (active). In addition, the AC50 in [10] is 22.7 µM (active) and 23 µM (active). The call in test [2] was inactive.

For the compound `O=C(O)c1cc(Cl)cc([N+](=O)[O-])c1Cl`, the result in test [1], in [2], in [3], in test [7], in test [5] and in [6] was inactive.

In the case of `CCN(CC)c1ccc(C(=O)c2ccccc2C(=O)O)c(O)c1`, the compound was classed as inactive in test [1], in [2], in [3], in test [7] and in test [6].

`CC1(C)O[C@@H]2C[C@H]3[C@@H]4C[C@H](F)C5=CC(=O)C=C[C@]5(C)[C@@]4(F)[C@@H](O)C[C@]3(C)[C@]2(C(=O)CO)O1`: the compound was called inactive in test [1], in test [2], in [7] and in test [4].

In the case of `CCN(CC#N)c1cccc(C)c1`, the compound was classed as inactive in [1], in test [2], in test [7], in [4] and in test [5].

Turning to `O=C1Nc2ccccc2C1(c1ccc(O)cc1)c1ccc(O)cc1`, the compound was classed as inactive in test [1] and in test [2]. Besides, the results for the concentration at half-maximal activity (AC50) in test [7] and in test [4] were 178 µM (active) and 22.4 µM (active), respectively.

Turning to `COCCOCCOCCOCCOC`, the compound was classed as inactive in test [1], in test [2], in [7], in [4], in test [5] and in test [6].

As to `O=CN1CCCCC1`, the outcome in [1], in [2] and in test [7] was inactive.

In the case of `COc1ccc([C@@H]2CC(=O)c3c(O)cc(O[C@@H]4O[C@H](CO[C@@H]5O[C@@H](C)[C@H](O)[C@@H](O)[C@H]5O)[C@@H](O)[C@H](O)[C@H]4O)cc3O2)cc1OC`, the compound was called inactive in [1], in test [2], in test [7], in test [4], in test [5] and in test [6].

`CC(=O)[C@@]1(O)CC[C@H]2[C@@H]3C[C@H](C)C4=CC(=O)C=C[C@]4(C)[C@@]3(F)[C@@H](O)C[C@@]21C`: the result in [1], in [2], in [7], in test [4], in [5] and in test [6] was inactive.

Consider `C=C[Si](OC(C)=O)(OC(C)=O)OC(C)=O`, for which the compound was classed as inactive in [1], in test [2], in test [7], in test [4], in [5] and in [8]. For the same compound, the result in [9] and in test [10] was inactive.

As for `CC(C)CC(O)Cc1ccccc1` (centres undefined), the outcome in test [1], in [2], in [4] and in [5] was inactive. In addition, the AC50 in test [7] was 41.9 µM (active).

Turning to `O=C1c2cccc(O)c2C(=O)c2c(O)cc(CO)cc21`, the outcome in test [1], in test [2], in [4], in test [5] and in test [6] was inactive. Moreover, in test [7], the concentration at half-maximal activity (AC50) was 6.09 µM (active).

For the origin of these results see PubChem BioAssay (EPA / NIEHS).
